An excerpt weighted towards active compounds, which were near 7.5% of everything screened.
KinaseGlo FLuc: Kinase-Glo luciferase inhibition (counter-screen). Q27757. Kinase-Glo luciferase, ATP luminescence, 8 min. Potency, µM (highest dose often 38.3 µM), for the others: top-dose activity change, negative = inhibition, hits mostly inhibitors. 200,000 tested, 0.28% active; also: % is scaled to controls: 0 for no effect and ±100 for the full control effect; nearly all actives have a fitted effect of over 60% in size
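Recombinant Kinase-Glo luciferase, 10 uM ATP (linear range), luciferin; imidazole pH 7.2 / KCl / MgCl2 / Tween / BSA buffer; 8 min RT; luminescence.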
Rab9 prom act: activators of Rab9 promoter | Huh7 Rab9 promoter-luciferase reporter, luminescence, 24 h | Potency, µM (series often up to 9.22 µM), inactives show top-dose activation, negative = inhibition, most hits filed as activators | 320,000 tested, 2.8% active; also: % of control where 0% means no effect; nearly all actives have a fitted effect of over 60% in size
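Steps: seed 1500 Huh7 Rab9-luc cells per well, rest 2 h at 37 °C; add compound in DMSO; incubate 24 h; add luciferase reagent, 10 min ambient; read luminescence.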
SMN2 splice up: increases expression of the SMN2 splice variant | AID 1458 | 210,000 tested, 2.8% active | HEK293 SMN2-luciferase splicing reporter, luminescence, 30-36 h | Potency, µM (series often up to 46.1 µM), inactives show at the highest dose activity change, positive = activation, most hits filed as activators; also: % of control where 0% means no effect; nearly all actives have a fitted effect of over 55% in size
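HEK293 cells carry an SMN2 minigene-luciferase reporter in which exon 7 inclusion puts luciferase in frame. Cells were seeded at 2000 cells/well, attached for 10-12 hours, then exposed to compounds for 30-36 hours at 37C before ONE-Glo luminescence.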
FLuc modulator: inhibits or activates purified firefly luciferase, miR-21 counter-screen. 360,000 tested, 6.9% active. purified FLuc, Km substrates, luminescence inhibition. Potency, µM (highest dose often 57.5 µM), for the others: at the highest dose activity change, negative = inhibition, hits mostly inhibitors. P08659;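 also: plate controls were vehicle for no effect and reference inhibitor for full effect; nearly all actives have a fitted effect of over 55% in size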
Target sequence (P08659 whole entry, looked up): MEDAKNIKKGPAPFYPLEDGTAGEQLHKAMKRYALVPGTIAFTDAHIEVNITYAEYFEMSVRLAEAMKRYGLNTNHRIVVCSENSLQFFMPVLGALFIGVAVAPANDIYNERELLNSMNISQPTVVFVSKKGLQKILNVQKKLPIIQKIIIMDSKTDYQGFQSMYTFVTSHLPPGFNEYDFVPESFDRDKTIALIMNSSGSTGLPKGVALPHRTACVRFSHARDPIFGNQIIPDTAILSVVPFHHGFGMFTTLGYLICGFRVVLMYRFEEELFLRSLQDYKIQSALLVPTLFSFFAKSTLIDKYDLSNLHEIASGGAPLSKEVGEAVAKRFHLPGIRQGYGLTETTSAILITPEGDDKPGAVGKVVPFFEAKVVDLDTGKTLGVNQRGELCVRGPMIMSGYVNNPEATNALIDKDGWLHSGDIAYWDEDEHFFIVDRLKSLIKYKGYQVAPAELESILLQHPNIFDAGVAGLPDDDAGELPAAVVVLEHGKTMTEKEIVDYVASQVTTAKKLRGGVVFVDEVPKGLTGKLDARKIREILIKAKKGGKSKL
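Biochemical qHTS of compounds, final roughly 60 µM downward over six points, against 10 nM purified firefly luciferase using Km concentrations of substrates (10 uM D-luciferin, 10 uM ATP) in Tris acetate pH 7.5 buffer; luminescence output.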
ELG1 genotoxic: inducers of genotoxicity in HEK293T ELG1-luciferase cells; HEK293T ELG1-luciferase reporter, luminescence, 16 h; Potency, µM (doses to about 46 µM), for the others: top-dose activity change, positive = activation, hits mostly activators; 330,000 tested, 1.3% active; also: % of control where 0% means no effect; nearly all actives have a fitted effect of over 60% in size
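Genotoxicity was scored as increased ELG1-luciferase reporter signal, measured by ONE-Glo luminescence (30 min, room temperature). Compound or vehicle exposure of the HEK293T reporter cells lasted 16 hr at 37°C.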
NPC1 promoter act: NPC1 promoter activation; Huh7 NPC1 promoter luciferase reporter, 24 h; Potency, µM (series often up to 9.22 µM), inactives show top-dose activation, most hits filed as activators; 320,000 tested, 2.4% active; AID 485313; also: % of control where 0% means no effect; nearly all actives have a fitted effect of over 60% in size
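Luciferase expression driven by the NPC1 promoter was measured in stably transfected Huh7 cells after a 24 h compound incubation, using a luciferase reagent and a luminescence read.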
Active calls of the source: *; u = inconclusive; x = not tested or not shown; [ ] = remark or other dose. Calls follow the shape of the dose curve; as a rule, active = well fitted curve in the direction sought with a large enough effect; inconclusive = small, poorly fitted or top-dose-only effect, or another doubt; inactive = no such curve, though single readings can be large; an effect the other way counts as inactive or inconclusive. Potency is read from the fitted curve at half-maximal effect.

SMILES	KinaseGlo FLuc	Rab9 prom act	SMN2 splice up	FLuc modulator	ELG1 genotoxic	NPC1 promoter act
CCCCCc1ccc(-c2cn(CCCOCc3ccccc3)nn2)cc1	x	-2.2%	x	-0.5%	-0.6%	2.5%
C[C@H]1CCCC2(CC[N+](C)(CCC[N+](C)(C)C)CC2)C1 (stereo not given in full)	-5.0%[7.66 µM]	x	-1.3%[9.22 µM]	x	x	x
COc1ccc(CCNc2ncnc3c2cnn3-c2ccc(F)cc2)cc1	x	x	x	-15.5%	x	x
Cc1ccc(NCC(=O)c2ccc(C)cc2)cc1	x	29.1%	x	9.53µM*	u	27.8%
CC(C)CCNC(=O)CCCCn1c(=O)[nH]c2ccsc2c1=O	-0.3%	1.8%	7.2%	-0.4%	0.1%	1.6%
CCOc1ccc(CCNC(=O)C2CCCN(S(=O)(=O)N(C)c3ccc(F)cc3)C2)cc1 (stereo not given)	x	x	x	-8.9%	x	x
COc1ccc(C)cc1NC(=O)c1ccccc1NS(=O)(=O)c1ccc(Cl)s1	1.8%	-12.5%	x	u	-12.6%	-8.2%
O=S(=O)(Nc1cccnc1)c1ccc(Cl)cc1	-3.2%	-3.9%	-13.6%	-1.2%	-0.1%	-2.4%
O=C(CSc1ncccn1)N1CCN(S(=O)(=O)c2ccccc2)CC1	x	-4.3%	x	-1.0%	0.1%	3.2%
COc1ccc(C(=O)Cc2cc3ccccc3oc2=O)cc1	x	u	x	12µM*	u	3.55µM*
O=C(/C=C/c1cccc([N+](=O)[O-])c1)Nc1cccc(NC(=O)c2ccco2)c1	3.1%	7.3%	-1.3%	19µM*	-5.0%	1.8%
Cc1csc(NC(=O)c2cc(C)oc2C)n1	u	u	58.0%	21.3µM*	12.4%	u
CCN(CC)c1ccc(/C=N\NC(N)=O)cc1	-2.0%	3.9%	2.5%	u	16.1%	-4.3%
N#Cc1cc2c(nc1SCC(=O)Nc1nccs1)CCCCC2	-0.3%	0.282µM*	1µM*	0.675µM*	0.116µM*	0.282µM*
NNC(=O)c1cc2c(ccc3ccccc32)o1	2.1%	-2.4%	-3.1%	-18.4%	0.2%	-1.6%
COc1ccc2nc(NC(=O)CSc3nnc4n3C(C)(C)Cc3ccccc3-4)sc2c1	-3.6%	8.0%	-5.6%	6.75µM*	u	-3.6%
COc1ccc(OCc2cc(/C=N\NC(=O)c3ccccc3)ccc2OC)cc1	x	u	x	12µM*	u	u
CC(/C=C/c1ccc(N(C)C)cc1)=N\N=C(/N)SC1CC(=O)N(c2ccc(C(=O)O)cc2)C1=O (stereo not given)	-6.9%	u	u	1.07µM*	u	26.1%
CC(C)(C)c1ccc(-c2nnc(SCC(=O)NC3CC3)o2)cc1	x	u	x	4.26µM*	10.2%	u
CCn1c2ccccc2c2cc(NC(=O)CC(C)=O)ccc21	1.3%	-9.5%	9.0%	-2.6%	2.9%	-3.0%
COc1ccc(Oc2cnc3ccccc3n2)cc1	-0.2%	3.55µM*	19.2%	-10.4%	-2.9%	u
COc1ccc(NC(=O)c2noc3c2CCCCC3)cc1	-5.3%	u	7.94µM*	12µM*	u	1.41µM*
CNC(=O)COc1ccc(Nc2nnc(-c3ccc(C)c(S(N)(=O)=O)c3)c3ccccc23)cc1	x	3.3%	x	-17.3%	-2.0%	-5.9%
CC(C)Oc1cccc(-c2cc(C(=O)NC(=S)N(C)c3ccccc3C(=O)O)c3ccccc3n2)c1	-0.2%	-0.6%	18.2%	2.69µM*	3.1%	0.5%
O=C(N/C=C/c1ccco1)Nc1cccc(Cl)c1	x	19.2%	x	26.9µM*	-0.8%	16.3%
SMILES	KinaseGlo FLuc	Rab9 prom act	SMN2 splice up	FLuc modulator	ELG1 genotoxic	NPC1 promoter act
CCOC(=O)c1[nH]c(C)c(C(=O)OCC(=O)N(Cc2ccccc2)C(C)C)c1C	x	3.0%	x	6.8%	-4.4%	-1.3%
O=C(Nc1cccc([N+](=O)[O-])c1)c1ccc2ccccc2c1O	x	u	x	0.675µM*	15.0%	u
Cc1cccc(C)c1N(CC(=O)NCc1ccccc1)C(=O)c1csnn1	x	5.6%	x	-0.3%	0.1%	1.2%
CC(C)CC(NC(=O)c1ccc(C#CC(C)(C)O)s1)C(=O)O (stereo not given)	-4.1%	0.6%	x	3.6%	1.8%	0.8%
O=C(/C=C/c1ccco1)NCC(=O)N/N=C/c1ccccc1[N+](=O)[O-]	2.4%	1.1%	-9.8%	0.5%	18.1%	-0.7%
CC1(C)CN=C(N2CCN(C3=NCC(C)(C)S3)CC2)S1	x	7.8%	x	2.7%	0.7%	-1.3%
O=C(C[n+]1ccccc1)N/N=C/c1ccc(Cl)c(Cl)c1	x	-2.6%	x	0.7%	-9.1%	-7.7%
CCC1CCCCN1C(=O)COc1ccc2c(c1)OCO2 (stereo not given)	x	4.2%	x	-0.6%	8.1%	0.7%
CCOc1ccc(/C=N/NC(=O)CN2CCCCCCC2)cc1	-0.8%	-6.1%	5.9%	-0.5%	-0.8%	-2.0%
Oc1ccc(Cl)cc1CNc1cnc2ccccc2c1	x	3.7%	x	-13.4%	3.8%	-4.4%
O=C(Nc1nc2ccccc2s1)C1c2ccccc2Oc2ccccc21	-0.1%	-0.9%	-22.3%	2.5%	2.1%	-0.6%
CC(C)(C)c1ccc(-c2nnc(NC(=O)c3ccccc3)s2)cc1	-0.6%	u	2.2%	1.69µM*	3.1%	u
COc1cc(OC)c(C(=O)OCC(=O)NCC2CCCCC2)cc1OC	x	-3.7%	x	5.4%	2.5%	-1.4%
COc1cc(NC(=O)CCC(=O)Nc2ccc3nc(N4CCOCC4)cc(C)c3c2)cc(OC)c1OC	x	16.5%	x	15.1µM*	6.2%	24.1%
CCCCc1nc2cc(C(=O)N3CCC(O)CC3)ccc2o1	x	2µM*	x	10.7µM*	u	1.58µM*
CCCCCCSc1ccc(-c2nc3ccc(C)cn3c2NCc2ccccc2)cc1OC	x	0.6%	x	-1.9%	-2.8%	-2.0%
Cc1ccc2oc(C(=O)NCCCN3CCOCC3)c(C)c2c1	x	3.98µM*	x	13.5µM*	18.3µM*	3.16µM*
C/C(CC(=O)NC1CCCC1)=N\NC(=O)Cc1csc(N)n1	0.9%	-1.5%	1.1%	-2.4%	1.2%	-2.7%
CCOc1ccc(/C=N/NC(=O)Nc2ccccc2)cc1	-8.1%	2.24µM*	5.01µM*	3.01µM*	7.3µM*	u
COc1ccc(NC(C)=O)cc1S(=O)(=O)N1CCN(Cc2cccs2)CC1	x	-2.3%	x	x	1.2%	-3.5%
COc1cc(NC(=O)c2ccc(C(=O)Nc3cc(OC)c(Cl)cc3OC)cc2)c(OC)cc1Cl	x	x	-4.6%	0.2%	x	x
CCOC(=O)c1sc(Nc2ccccc2)nc1C	-3.0%	3.98µM*	3.2%	15.1µM*	16.4µM*	3.98µM*
CN(C)S(=O)(=O)c1ccc2nc(NC(=O)c3cccs3)sc2c1	-0.7%	0.891µM*	11.2µM*	1.2µM*	2.31µM*	1.41µM*
Cc1cc(C(=O)CN2C(=O)NC(C)(c3ccccc3)C2=O)c(C)n1CC1CCCO1 (stereo not given)	2.2%	1.5%	19.4%	16.9µM*	1.0%	10.3%
Oc1ccc(N=Nc2n[nH]c(-c3ccc(Cl)cc3)n2)cc1	7.2%	0.8%	20µM*	12µM*	2.5%	5.2%
